This passage reports growth results from PubChem BioAssay (NCI).

Holding throughout (experiment): NCI-60 one-dose screen, 48 h (100 = growth as untreated, 0 = no growth, -100 = all killed)
The test system of experiment [1] is HCT-15 colon. As to conditions: 10 µM unless noted.
For experiment [2], the system named is HT29 colon. As to conditions: 10 µM unless noted.
In experiment [3] the test system is SNB-75 CNS. Conditions: 10 µM unless noted.
Experiment [4] has as its system SNB-19 CNS. As to conditions: 10 µM unless noted.
Experiment [5] relates to U251 CNS. As to conditions: 10 µM unless noted.
Experiment [6] relates to PC-3 prostate. As to conditions: 10 µM unless noted.
Experiment [7] relates to SK-MEL-5 melanoma. As to conditions: 10 µM unless noted.
In experiment [8] the test system is LOX IMVI melanoma. As to conditions: 10 µM unless noted.
Experiment [9] relates to SK-MEL-28 melanoma. Conditions: 10 µM unless noted.
Experiment [10] concerns SK-MEL-2 melanoma. Conditions: 10 µM unless noted.
Experiment [11] has as its system EKVX NSCLC. Conditions: 10 µM unless noted.
For experiment [12], the system named is SN12C renal. As to conditions: 10 µM unless noted.
For experiment [13], the system named is UO-31 renal. Conditions: 10 µM unless noted.
Experiment [14] concerns TK-10 renal. Conditions: 10 µM unless noted.
Experiment [15] has as its system ACHN renal. Conditions: 10 µM unless noted.
Experiment [16] concerns A498 renal. Conditions: 10 µM.
In experiment [17] the test system is HL-60(TB) leukemia. As to conditions: 10 µM unless noted.
For experiment [18], the system named is CCRF-CEM leukemia. Conditions: 10 µM unless noted.
Experiment [19] deals with CAKI-1 renal. As to conditions: 10 µM unless noted.
Experiment [20] deals with UACC-62 melanoma. As to conditions: 10 µM unless noted.

The panel holds about 83,000 compounds, 20% with a hit somewhere; the sample as a whole holds those more often.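 Activity criterion: percent growth below 10, measured after cells in 96-well plates were exposed to a single compound concentration for 48 hours.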 Values without a mark were called inactive. Activity calls are given as the source filed them.

Regarding `Fc1ccc2c(c1)c(-c1nc(-c3c[nH]c4ncccc34)cs1)cn2CCCCN1CCCCC1`, the growth in [1] was -72% (active); in experiment [2] it was -97% (active); in experiment [3], -70.5% (active); in experiment [4], -88.5% (active); in experiment [5], -87.7% (active); in [6], -86.5% (active). Also, the growth in experiment [7] is -83.1% (active); in [8], -79.3% (active); in experiment [9], -86.9% (active); in experiment [10], -76.7% (active); in [11], 23.3%; in experiment [12] it was -84.4% (active). Moreover, the growth in experiment [13] was -86.9% (active); in [14] it was -86.1% (active); in experiment [15] it was -97.4% (active); in experiment [16], 63.2%; in experiment [17], -70% (active); in experiment [18] it was -61.4% (active).

For `CCOC(=O)[C@@H](C)C[C@H](Cc1ccccc1)NC(=O)c1csc([C@@H](C[C@H](C(C)C)N(C)C(=O)[C@@H](NC(=O)[C@H]2C[C@H](O)CCN2C)C(C)C)OC(C)=O)n1`, the growth in experiment [1] was 9.76% (active); in [2], 0.338% (active); in [3], 10.6%; in [4], 21.8%; in experiment [5] it was 10.1%; in [6], 24.5%. Besides, the growth in experiment [7] is -4.08% (active); in experiment [8], 18.2%; in experiment [9], 51.1%; in experiment [10] it was 16.8%; in [11], 47.6%; in experiment [12] it was 20.6%. Also, the growth is 38.4% in experiment [14], 19.7% in experiment [15], 30.9% in experiment [19] and -27.1% (active) in experiment [17].

`CN1C(=O)C(=Cc2cn(CCCCCCn3c4ccccc4c(=O)c4ccccc43)c3ccccc23)C(=O)N(C)C1=O`: the growth is 92.1% in [1]; 96.1% in [2]; 91.4% in experiment [3]; 104% in experiment [4]; 99.2% in [5]; 89.8% in experiment [6]. The growth was 94.3% in experiment [7]; 93% in experiment [8]; 98% in experiment [9]; 92.8% in experiment [10]; 96.2% in [11]; 104% in [12]. In addition, the growth in [13] is 65.6%; in [14], 111%; in experiment [15] it was 92.9%; in experiment [16] it was 110%; in [17] it was 79.3%; in [18], 109%.

For the molecule `Cn1cc(-c2csc(-c3cn(CCN4CCOCC4)c4ccc(F)cc34)n2)c2cccnc21`, the growth was 19.6% in experiment [1]; 40.1% in experiment [2]; 51.1% in [3]; 49.2% in experiment [4]; 36.9% in experiment [5]; 1.07% (active) in experiment [6]. In addition, the growth in [7] is -28.8% (active); in [8], 27.9%; in experiment [9], 40.5%; in experiment [10] it was 15.8%; in experiment [11] it was 37.5%; in experiment [12], 61.4%. The growth is 11% in experiment [13]; 55.7% in [14]; 17.7% in experiment [15]; 68.1% in experiment [16]; 1.01% (active) in experiment [17]; 12.4% in experiment [18].

In the case of `[Cl][Hg][c]1cc[c]([Hg][Cl])o1`, the growth in experiment [1] is -47.3% (active); in experiment [2] it was 30.9%; in experiment [3], 54.4%; in experiment [4], 15.4%; in experiment [5] it was -40.8% (active); in [6], 51.3%. The growth in experiment [7] was 39.7%; in experiment [8], -10.3% (active); in experiment [9], 49.1%; in experiment [10], 57.9%; in experiment [11], 20.5%; in [12], 34.9%. Also, the growth was 3.18% (active) in experiment [13]; 41.8% in experiment [14]; 3.3% (active) in experiment [15]; 109% in experiment [16]; 22.5% in [17]; 4.4% (active) in [18].

`c1cnc2[nH]cc(-c3csc(-c4cn(CCCCN5CCCCC5)c5ccccc45)n3)c2c1`: the growth is 51% in [1]; 34.4% in [2]; 70.3% in [3]; 90.4% in experiment [4]; 86.3% in experiment [5]; 63.1% in [6]. The growth in experiment [7] was 70.4%; in [8], 84.2%; in experiment [9], 83%; in experiment [10] it was 97.6%; in experiment [11] it was 83.1%; in experiment [12], 75.2%. The growth in experiment [13] is 49.2%; in experiment [14], 124%; in experiment [15], 98.5%; in [16], 95.7%; in [17] it was 47.9%; in experiment [18] it was 62.9%.

For the molecule `O=C(CC1(O)C(=O)N(Cc2ccccc2)c2ccc(Br)cc21)c1ccc(C(=O)NCC2CCC3(CC2)OOC2(CCCCC2)OO3)cc1` (stereo not drawn), the growth in experiment [1] was 2.73% (active); in experiment [2], -65.5% (active); in experiment [3], 15%; in experiment [4] it was 56.1%; in experiment [5], -85.4% (active); in experiment [6] it was -36.3% (active). The growth in [20] was 80.7%; in experiment [8], -79.7% (active); in [9] it was 77.4%; in [10], 34.1%; in experiment [11], -65% (active); in [12], -55.8% (active). Moreover, the growth in experiment [14] is -80.9% (active); in experiment [15] it was -83% (active); in experiment [19], -90.8% (active); in [16], -74% (active); in [17] it was -57.3% (active); in experiment [18], -41.6% (active).

For `CCCCCCCCCCCCCCCCCCOc1ccccc1COP(=O)(O)OOCC[N+](C)(C)C`, the growth in experiment [1] is 41.2%; in experiment [2], -11.4% (active); in experiment [3] it was -4.01% (active); in experiment [4] it was -13.9% (active); in experiment [5] it was -58.8% (active); in experiment [7] it was -72.9% (active). Further, the growth in experiment [20] was -11.5% (active); in experiment [8], -88.1% (active); in experiment [9], 21.4%; in experiment [10] it was 35.9%; in experiment [11], 11.4%; in experiment [12], -6.04% (active). In addition, the growth was 38.5% in experiment [13]; 3.59% (active) in experiment [14]; 8.89% (active) in experiment [15]; 1.63% (active) in [19]; 52.6% in experiment [16]; -42% (active) in experiment [17]. Also, the growth in experiment [18] was -12.8% (active).
